Drawing on PubChem BioAssay, this text covers composite z-score and z-score for six compounds.

Active and inactive are the calls of the source. Unless noted, the rule behind the calls is not given here.

Assay [1] in a line: compounds binding Alexa647 anti-His antibody – biochemical, small-molecule microarray, 635 nm fluorescence, artefact control for SMM control protein annotation, primary screen (AID 1128).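 Note: score merges feature fluorescence with signal-to-noise for each printed compound spot.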 The settings on record: higher = more signal.
Assay [2] concerns Human papillomavirus type 1a E7 protein (residues 1-88). Briefly: HPV1a E7 small-molecule binders, primary screen, biochemical, small-molecule microarray, residues 1-88, 635 nm (AID 1129). As to conditions: small-molecule microarray binding, fluorescence 635 nm; higher = more signal.
The target in assay [3] is Focal adhesion kinase 1 (Homo sapiens) (UniProt Q05397). Kind of assay: PTK2 protein binding on printed compound slides – biochemical, small-molecule microarray, 635/667 nm fluorescence, BSA, DTT, primary screen (AID 1130).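 Note: composite of spot emission at 667 nm and signal to noise over triplicate slides.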 The settings on record: 635 nm fluorescence, higher = more signal.
Focal adhesion kinase 1 (Homo sapiens), sequence (Q05397 whole entry, looked up): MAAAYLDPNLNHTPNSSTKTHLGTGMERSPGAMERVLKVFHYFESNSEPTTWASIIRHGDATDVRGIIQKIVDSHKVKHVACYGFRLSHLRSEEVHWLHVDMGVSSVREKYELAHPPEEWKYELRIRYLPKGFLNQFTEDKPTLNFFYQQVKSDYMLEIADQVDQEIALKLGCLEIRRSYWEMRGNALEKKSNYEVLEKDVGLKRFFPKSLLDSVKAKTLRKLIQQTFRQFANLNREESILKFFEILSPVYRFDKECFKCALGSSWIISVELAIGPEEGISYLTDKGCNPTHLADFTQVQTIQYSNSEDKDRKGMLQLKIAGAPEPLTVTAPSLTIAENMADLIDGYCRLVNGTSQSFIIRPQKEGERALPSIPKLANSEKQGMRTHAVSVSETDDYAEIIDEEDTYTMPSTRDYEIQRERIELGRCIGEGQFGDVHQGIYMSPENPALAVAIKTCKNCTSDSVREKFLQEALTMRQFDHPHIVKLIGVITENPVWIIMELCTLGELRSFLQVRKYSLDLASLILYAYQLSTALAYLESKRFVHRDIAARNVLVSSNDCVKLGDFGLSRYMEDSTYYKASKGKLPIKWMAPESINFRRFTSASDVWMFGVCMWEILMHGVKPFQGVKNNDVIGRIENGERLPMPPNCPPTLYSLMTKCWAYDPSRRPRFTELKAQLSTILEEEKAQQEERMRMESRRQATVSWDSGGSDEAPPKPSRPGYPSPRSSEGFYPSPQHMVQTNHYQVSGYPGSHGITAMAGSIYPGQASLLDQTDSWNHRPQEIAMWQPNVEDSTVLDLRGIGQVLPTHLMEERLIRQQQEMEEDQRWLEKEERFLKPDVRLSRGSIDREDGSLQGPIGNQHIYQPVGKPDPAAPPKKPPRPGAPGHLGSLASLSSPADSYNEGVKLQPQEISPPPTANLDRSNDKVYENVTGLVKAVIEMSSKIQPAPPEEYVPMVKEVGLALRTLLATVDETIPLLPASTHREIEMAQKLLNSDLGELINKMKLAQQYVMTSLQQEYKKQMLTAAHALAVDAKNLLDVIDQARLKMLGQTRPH
Assay [4] has as its system Fibrinogen (Alexa647-labelled). Briefly: Alexa647-fibrinogen binding to printed small molecules – biochemical, small-molecule microarray, 635/667 nm fluorescence, artefact control for SMM control-protein annotation, profiling panel (AID 1131).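 Note: z-score merges 667 nm fluorescence with per-spot signal-to-noise over triplicate slides.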 As to conditions: fibrinogen-A647 binding fluorescence, higher = more signal.
The target in assay [5] is Follistatin (Homo sapiens) (UniProt P19883). Kind of assay: FST protein binding to printed compounds – biochemical, small-molecule microarray, 635/667 nm fluorescence, primary screen (AID 1132). As to conditions: 635 nm fluorescence, higher = more signal.
Follistatin (Homo sapiens), sequence (P19883 whole entry, looked up): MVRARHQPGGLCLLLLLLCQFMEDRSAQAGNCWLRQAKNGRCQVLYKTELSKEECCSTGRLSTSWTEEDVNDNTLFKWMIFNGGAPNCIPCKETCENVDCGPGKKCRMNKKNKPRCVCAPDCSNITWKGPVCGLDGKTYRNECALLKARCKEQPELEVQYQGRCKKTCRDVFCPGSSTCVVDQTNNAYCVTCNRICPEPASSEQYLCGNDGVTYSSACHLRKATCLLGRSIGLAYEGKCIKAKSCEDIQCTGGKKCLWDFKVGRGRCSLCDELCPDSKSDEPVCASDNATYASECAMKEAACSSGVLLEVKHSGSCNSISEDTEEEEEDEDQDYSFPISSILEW
In assay [6] the target is Fibroblast growth factor 2 (Homo sapiens) (UniProt P09038). Briefly: basic fibroblast growth factor binding to printed compounds – biochemical, small-molecule microarray, 635/667 nm fluorescence, primary screen (AID 1133). As to conditions: FGF2, fluorescence 635/667, higher = more signal.
Fibroblast growth factor 2 (Homo sapiens), sequence (P09038 whole entry, looked up): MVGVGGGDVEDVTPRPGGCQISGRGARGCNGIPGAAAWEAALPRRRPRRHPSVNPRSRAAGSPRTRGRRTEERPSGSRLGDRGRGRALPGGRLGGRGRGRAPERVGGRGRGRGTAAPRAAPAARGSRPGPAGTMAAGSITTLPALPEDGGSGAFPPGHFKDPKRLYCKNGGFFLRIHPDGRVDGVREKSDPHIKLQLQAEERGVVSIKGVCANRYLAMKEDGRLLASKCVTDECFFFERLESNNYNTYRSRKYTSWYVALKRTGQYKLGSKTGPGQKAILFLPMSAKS
Assay [7] is described as follows: JC-1 mitochondrial potential readout, lung cancer cells – cell-based, A549, JC-1 fluorescence, basal, 24 h, 100 nL, profiling panel (AID 1138).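 Note: A549 lung adenocarcinoma cells under basal conditions with no added stimulus; test concentration not given here.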 As to conditions: higher = more signal.
Assay [8] deals with Lefty1. Briefly: Lefty1 protein binding to printed compounds – biochemical, small-molecule microarray, 635/667 nm fluorescence, primary screen (AID 1139). The settings on record: fluorescence 635/667, higher = more signal.
Assay [9] relates to wheat germ agglutinin (Triticum aestivum), Alexa647-labelled. Briefly: Alexa647-WGA lectin binding to printed small molecules – biochemical, small-molecule microarray, 635/667 nm fluorescence, artefact control for SMM control-protein annotation, profiling panel (AID 1140).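 Note: score merges 667 nm feature emission with signal to noise over triplicate slides.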 As to conditions: WGA-A647 binding, 635 nm fluorescence, higher = more signal.
Assay [10] concerns the target Luciferin 4-monooxygenase (Photinus pyralis) (UniProt P08659). Briefly: inhibition of purified Photinus pyralis luciferase – biochemical, luminescence, purified enzyme, 2006 set, primary screen (AID 1141).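 Note: cell-free assay with purified firefly luciferase at 100 ng per well in PBS; test concentration not given here.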 The settings on record: purified firefly luciferase, SteadyGlo luminescence, 30 min; higher = more signal, called active from +8 up or from −8 down.
Assay [11] relates to Wnt5a (protein binding on small-molecule microarray). Briefly: small molecules binding Wnt5a protein – biophysical, small-molecule microarray, 635/667 nm fluorescence, primary screen (AID 1142).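 Note: fluorescence read at 667 nm with signal to noise per printed feature.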 The settings on record: 635 nm fluorescence, higher = more signal.
Assay [12] in a line: ATP-based viability of Huh7 replicon cells – cell-based, CellTiter-Glo luminescence, basal, 48 h, cytotoxicity control for HCV replication inhibitor project, primary screen (AID 1143).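 Note: Huh7 hepatoma cells carrying a hepatitis C replication reporter with no stimulus; test concentration not given here.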 The settings on record: higher = more signal, called active from +8 up or from −8 down. Background: In antiviral work, replicon cells carry a viral genome segment that copies itself.
The nature of assay [13]: Pseudomonas biofilm growth suppression – PAO1 strain, BacTiter-Glo luminescence, LB-PBS, primary screen (AID 1144). As to conditions: P. aeruginosa PAO1 biofilm, 12 h, higher = more signal.
A short description of assay [14]: basal CRE-LacZ reporter activity in PC12 – cell-based, unstimulated, primary screen (AID 1145). The settings on record: no forskolin, luminescence, 4.5 h, higher = more signal, called active from +8 up or from −8 down.
A short description of assay [15]: forskolin-driven CRE-LacZ activity in PC12 – cell-based, CRE-LacZ reporter, forskolin-stimulated, primary screen (AID 1146).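 Note: PC12 cells with 6xCRE LacZ reporter stimulated by forskolin 10 µM; beta-galactosidase reporter signal reflecting CREB driven transcription.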 As to conditions: luminescence, 4.5 h, higher = more signal, called active from +8 up or from −8 down.
Assay [16] has as its target Streptavidin (Streptomyces avidinii) (UniProt P22629). Kind of assay: compounds binding control protein streptavidin – biophysical, small-molecule microarray, 635/667 nm fluorescence, artefact control for SMM compound annotation, primary screen (AID 1147).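 Note: signal reflects streptavidin binding to arrayed compounds as a control protein.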 The settings on record: higher = more signal.
A short description of assay [17]: probe aInhba binding on compound microarray – biochemical, small-molecule microarray, 635/667 nm fluorescence, primary screen (AID 1148).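 Note: score merges 667nm spot fluorescence with signal-to-noise for antibody binding to printed compounds.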 As to conditions: higher = more signal.
Assay [18] deals with Torsin-1A (Homo sapiens) (UniProt O14656). Kind of assay: TOR1A wild-type binding on microarray – cell lysate, small-molecule microarray, lysate, 635/667 nm, primary screen (AID 1149). The settings on record: COS7 hTOR1A-WT lysate, 635 nm fluorescence, higher = more signal.
Torsin-1A (Homo sapiens), sequence (O14656 whole entry, looked up): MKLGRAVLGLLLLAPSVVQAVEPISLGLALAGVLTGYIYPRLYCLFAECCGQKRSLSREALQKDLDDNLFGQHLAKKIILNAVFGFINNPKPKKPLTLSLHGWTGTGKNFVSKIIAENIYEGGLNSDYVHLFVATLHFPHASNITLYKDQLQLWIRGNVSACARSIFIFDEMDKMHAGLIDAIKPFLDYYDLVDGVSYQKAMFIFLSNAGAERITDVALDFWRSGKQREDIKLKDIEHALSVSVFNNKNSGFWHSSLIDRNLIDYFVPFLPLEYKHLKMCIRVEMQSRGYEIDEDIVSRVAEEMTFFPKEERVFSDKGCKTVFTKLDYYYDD
The target is the same in assay [19]. Briefly: torsin A mutant lysate binding on microarrays – cell lysate, small-molecule microarray, COS7 lysate, 635/667 nm fluorescence, primary screen (AID 1150).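 Note: score pools 667 nm emission and signal to noise measuring lysate protein binding.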 The settings on record: COS7 hTOR1A mutant lysate, 635 nm fluorescence, higher = more signal.
Assay [20] deals with Sonic hedgehog protein (Shh). Briefly: Sonic hedgehog microarray binding compounds – biochemical, small-molecule microarray, 635/667 nm fluorescence, primary screen (AID 1151).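 Note: Shh protein binding to compounds spotted on small-molecule microarray slides; score combines spot fluorescence intensity with signal-to-noise across triplicate slides.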 As to conditions: 635 nm fluorescence, higher = more signal.

Streptavidin (Streptomyces avidinii), sequence (P22629 whole entry, looked up): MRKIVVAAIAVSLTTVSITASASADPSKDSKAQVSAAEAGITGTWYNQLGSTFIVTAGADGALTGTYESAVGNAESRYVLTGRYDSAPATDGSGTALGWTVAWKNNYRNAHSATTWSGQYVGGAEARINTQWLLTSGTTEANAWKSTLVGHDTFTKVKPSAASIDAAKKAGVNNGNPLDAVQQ
Luciferin 4-monooxygenase (Photinus pyralis), sequence (P08659 whole entry, looked up): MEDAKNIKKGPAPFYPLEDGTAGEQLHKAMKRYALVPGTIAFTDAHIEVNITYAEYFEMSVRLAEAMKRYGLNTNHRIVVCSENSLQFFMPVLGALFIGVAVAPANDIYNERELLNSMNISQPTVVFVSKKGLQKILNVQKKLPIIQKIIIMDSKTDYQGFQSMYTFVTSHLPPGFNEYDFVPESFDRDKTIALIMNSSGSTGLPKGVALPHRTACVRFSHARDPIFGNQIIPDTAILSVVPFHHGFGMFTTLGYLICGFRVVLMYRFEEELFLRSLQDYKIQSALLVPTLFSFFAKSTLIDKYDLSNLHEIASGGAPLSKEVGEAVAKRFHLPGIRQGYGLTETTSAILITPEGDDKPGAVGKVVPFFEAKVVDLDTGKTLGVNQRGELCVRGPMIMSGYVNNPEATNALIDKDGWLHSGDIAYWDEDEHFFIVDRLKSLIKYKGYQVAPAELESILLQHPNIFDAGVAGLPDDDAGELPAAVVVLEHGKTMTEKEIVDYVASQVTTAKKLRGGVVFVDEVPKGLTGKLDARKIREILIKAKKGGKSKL

Turning to `CC(C)OC(=O)C=C1C[C@@H](c2ccc(C(F)(F)F)cc2)O[C@@H](c2ccc(C(F)(F)F)cc2)O1`, the composite z-score in [1] is 0.751; in assay [2], 1.25; in assay [3], 1.04; in assay [4], 0.907; in assay [5] it was -0.0691; in assay [6], -0.46. In addition, the composite z-score in assay [8] was -0.0747; in assay [9], 1.21; in [11] it was -0.1; in assay [16], -0.208; in assay [17] it was -0.157; in [18] it was 0.827. For the same compound, the composite z-score in [19] is 0.483; in assay [20] it was -0.831. Further, the z-score in [7] is -0.0127; in [10], -0.478 (inactive); in assay [12] it was -3.23 (inactive); in assay [13], -1.17 (inactive); in assay [14], -0.723 (inactive); in assay [15] it was -0.163 (inactive).
`CN1C(=O)C2C=CC(C(O)c3cccc(O)c3)N(Nc3ccccc3)C2C1=O` (stereo not given): the composite z-score is 0.71 in assay [1]; 0.545 in assay [2]; 0.214 in assay [3]; 0.441 in [4]; 0.214 in assay [5]; -0.191 in [6]. Moreover, the composite z-score in [8] was 0.152; in assay [9], 0.275; in [11], 0.0652; in [16], -0.404; in assay [17], 0.142; in [18] it was -0.379. Besides, the values for the composite z-score in assay [19] and in assay [20] were 0.548 and -0.128, respectively. Besides, the z-score in [7] was 1.19; in assay [10], 0.991 (inactive); in assay [12], 0.656 (inactive); in assay [13], 0.373 (inactive); in assay [14] it was 0.0501 (inactive); in [15], 0.233 (inactive).
Consider `CC1CC/C=C\[C@H]2OC34C=CCN(c5ccc(Cl)cc5)C(=O)[C@H]3N(CCCCCO)C(=O)[C@]4(C)C2C(=O)O1` (stereo not given in full), for which the composite z-score was -0.463 in [1]; -0.978 in assay [2]; -0.857 in [3]; -1.65 in assay [4]; -1.58 in assay [5]; -1.04 in assay [6]. Further, the composite z-score is -0.778 in assay [8]; -0.141 in assay [9]; -0.793 in assay [11]; -1.18 in assay [16]; -0.251 in assay [17]; -2.18 in assay [18]. Further, the composite z-score in [19] is -1.48; in [20] it was -0.449. Besides, the z-score in assay [7] is 0.681; in assay [10], -0.535 (inactive); in assay [12], 0.504 (inactive); in [13], 0.454 (inactive); in assay [14], 0.329 (inactive); in [15] it was -0.75 (inactive).
Take `O=C1O[C@H](c2ccccc2)[C@H](c2ccccc2)N2[C@H]1[C@@H](C(=O)NC[C@H](O)c1ccccc1)[C@]1(C(=O)Nc3ccc(C#CCCO)cc31)[C@H]2c1ccc(OCCO)cc1`: the composite z-score in assay [1] is 1.32; in [2], 1.2; in [3] it was 0.693; in [4], 0.738; in assay [5] it was 0.743; in assay [6], 0.134. The composite z-score was determined as 0.329 in [8]; 1.01 in assay [9]; 0.518 in [11]; 0.0889 in [16]; 0.0464 in assay [17]; 0.13 in [18]. Further, the composite z-score in assay [19] is 0.38; in [20] it was 1.76. Besides, the z-score in assay [7] is -0.552; in assay [10], -2.02 (inactive); in assay [12], -0.821 (inactive); in [13], -0.626 (inactive); in [14] it was 0.299 (inactive); in assay [15], 0.0413 (inactive).
`COC(=O)[C@H](Cc1ccccc1)N1CC(/C=C/C2CC2)=C[C@H]1[C@H](O)Cc1ccccc1`: the composite z-score in [1] is -0.0173; in assay [2], 0.921; in assay [3], 0.437; in [4] it was 0.667; in assay [5], 0.582; in assay [6], 0.526. Moreover, the composite z-score is 0.545 in assay [8]; 0.958 in [9]; -0.0412 in assay [11]; 0.626 in [16]; -0.0523 in assay [17]; 0.211 in [18]. The values for the composite z-score in assay [19] and in [20] were 0.188 and 0.593, respectively. Besides, the z-score is -0.267 in [7]; -0.807 (inactive) in assay [10]; -2.83 (inactive) in assay [12]; 0.954 (inactive) in assay [13]; 2.1 (inactive) in assay [14]; 18.9 (active) in assay [15].
`COCCOC(=O)N1C(=O)[C@@]2(c3cc(C#CC4=CCCCC4)ccc31)[C@H](C(=O)N1CCCCCCC1)[C@H]1C(=O)O[C@H](c3ccccc3)[C@H](c3ccccc3)N1[C@@H]2c1ccc(O)cc1`: the composite z-score in assay [1] was -0.014; in [2] it was 1.13; in assay [3], 0.701; in assay [4], -0.0414; in assay [5], 1.12; in assay [6], 0.446. The composite z-score in assay [8] is 0.486; in [9], 0.436; in [11], 0.278; in assay [16], 0.0947; in assay [17], 0.329; in assay [18] it was 0.681. In addition, the composite z-score in [19] turned out to be 0.595; in [20] it was 1.3. Besides, the z-score was 0.5 in [7]; -5.8 (inactive) in assay [10]; -4.39 (inactive) in [12]; -1.7 (inactive) in [13]; -0.815 (inactive) in assay [14]; 0.234 (inactive) in assay [15].
